# In PubChem BioAssay:
# Active and inactive are the calls of the source. Rule as the data show it, unless noted: active = inhibition above about 80%; inactive = the rest.
# Tests used:
# [1] = LFS_MB_P medulloblastoma growth inhibition, cell-based, chromothripsis tumors, cisplatin or BGB combos (AID 1671449); details: LFS_MB_P medulloblastoma cells;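 also: cells exposed for 96 hours; 0% = vehicle DMSO and 100% = killing by high DMSO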
# [2] = HDN33 neuroblastoma growth inhibition, cell-based, chromothripsis tumors, cisplatin or BGB combos (AID 1671450); details: HDN33 neuroblastoma cells, stronger effect = higher value;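 also: cells exposed to compound for four days; 0% = vehicle DMSO and 100% = cell killing by high DMSO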
# [3] = ICB984 medulloblastoma cell growth inhibition, synergistic combos for chromothripsis tumors, cisplatin or BGB combos (AID 1671451; call rule not given here;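 also: cells exposed for 96 hours before readout; 0% = vehicle DMSO and 100% = killing by high DMSO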); details: ICB984 medulloblastoma cells, drug combinations, stronger effect = higher value
# [4] = LFS_MB_1R medulloblastoma cell growth inhibition, synergistic combos for chromothripsis tumors, cisplatin or BGB combos (AID 1671452); details: LFS_MB_1R medulloblastoma cells, stronger effect = higher value;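 also: cells exposed for 96 hours before readout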
# [5] = HTB85 osteosarcoma cell growth inhibition, synergistic combos for chromothripsis tumors, BGB or cisplatin IC20 combos (AID 1671453); details: HTB85 osteosarcoma cells, drug combinations, stronger effect = higher value;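 also: cells exposed for 96 hours before readout; 0% = vehicle DMSO and 100% = high DMSO killing control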
# [6] = CRL2098 osteosarcoma cell growth inhibition, synergistic combos for chromothripsis tumors, BGB or cisplatin IC20 combos (AID 1671454); details: CRL2098 osteosarcoma cells, drug combinations, stronger effect = higher value;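 also: cells exposed for 96 h before readout; 0% = vehicle DMSO and 100% = killing by high DMSO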
# [7] = HD-MB03 medulloblastoma cell growth inhibition, synergistic combos for chromothripsis tumors, BGB or cisplatin IC20 combos (AID 1671455; in the data active = inhibition above about 83%;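 also: 0% = vehicle DMSO and 100% = high DMSO as cytotoxic control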); details: HD-MB03 medulloblastoma cells, stronger effect = higher value
# [8] = UWB1.289 ovarian carcinoma cell growth inhibition, synergistic combos for chromothripsis tumors, BGB or cisplatin combos (AID 1671456); details: UWB1.289 ovarian carcinoma cells, stronger effect = higher value;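 also: cells exposed to compound for four days; 0% = vehicle DMSO and 100% = killing by high DMSO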
# [9] = LFS_MB_2R medulloblastoma cell growth inhibition, synergistic combos for chromothripsis tumors, cisplatin combos (AID 1671457); details: LFS_MB_2R medulloblastoma cells, stronger effect = higher value;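 also: cells exposed to compound for four days before readout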
# [10] = MDA-MB-436 breast carcinoma cell growth inhibition, synergistic combos for chromothripsis tumors, BGB or cisplatin combos (AID 1671458; call rule not given here;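 also: cells exposed for 96 hours; 0% = vehicle DMSO and 100% = killing by high DMSO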); details: MDA-MB-436 breast carcinoma growth inhibition, drug combinations, stronger effect = higher value
# [11] = UWB1.289_BRCA1 ovarian cancer growth, cell-based, BGB or cisplatin combinations (AID 1671459); details: UWB1.289 BRCA1 ovarian carcinoma, drug combinations, stronger effect = higher value
# [12] = human astrocyte viability loss, single and combined drugs, cytotoxicity control for chromothriptic childhood tumor combination screen, cell-based, BGB or cisplatin IC20 combos (AID 1671460); details: Human astrocytes, drug combinations, stronger effect = higher value;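 also: cells exposed to compounds for 96 hours before viability readout; 0% = vehicle and 100% = killing control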
# [13] = growth inhibition of BT084 medulloblastoma cells, cell-based, ICGC_MB145, cisplatin and BGB IC40 combos (AID 1671461); details: drug combinations, stronger effect = higher value;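 also: cells exposed to drugs for 96 hours; 0% = vehicle DMSO and 100% = high DMSO full killing control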
# [14] = growth inhibition of RCMB18 medulloblastoma cells, cell-based, cisplatin and BGB IC40 combos (AID 1671462); details: stronger effect = higher value;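 also: cells exposed to compound for four days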
# [15] = growth inhibition of CRL1545 osteosarcoma cells, cell-based, cisplatin and BGB IC20 combos (AID 1671464); details: stronger effect = higher value;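 also: cells exposed to compound for 96 hours before readout; 0% = vehicle DMSO and 100% = high DMSO killing control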
# [16] = at 0.5 µM, stronger effect = higher value
# [17] = measured here: combination with BGB IC20, at 0.005 µM
# [18] = measured here: combination with BGB IC40, at 0.005 µM
# [19] = measured here: combination with BGB IC40, at 0.05 µM
# [20] = measured here: combination with cisplatin, at 0.5 µM, stronger effect = higher value
# [21] = measured here: combination with cisplatin, at 5 µM, stronger effect = higher value
# [22] = measured here: with BGB IC20 combination, at 0.5 µM
# [23] = measured here: with cisplatin IC20 combination, at 0.5 µM
# [24] = measured here: 5 uM single agent, at 5 µM
# [25] = measured here: combination with cisplatin, at 0.5 µM
# [26] = measured here: combination with cisplatin, at 5 µM
# [27] = measured here: with BGB IC20, at 0.5 µM
# [28] = measured here: with BGB IC20, at 5 µM
# [29] = measured here: with cisplatin IC20, at 0.5 µM
# [30] = measured here: with cisplatin IC20, at 5 µM
# [31] = measured here: combination with BGB at IC20, at 0.5 µM
# [32] = measured here: combination with cisplatin at IC20, at 0.5 µM
# [33] = measured here: combo with BGB at IC20, at 0.5 µM
# [34] = measured here: combo with cisplatin at IC20, at 0.5 µM
# [35] = measured here: inhibition with BGB combination, at 0.05 µM
# [36] = measured here: inhibition with cisplatin combination, at 0.05 µM
# [37] = measured here: BGB combination, at 0.5 µM
# [38] = measured here: BGB combination, at 5 µM
# [39] = measured here: cisplatin combination, at 0.5 µM
# [40] = measured here: cisplatin combination, at 5 µM
# [41] = BGB combination, concentration series, at 5 µM
# [42] = cisplatin combination, concentration series, at 5 µM
# [43] = measured here: combo with BGB IC20, at 0.5 µM
# [44] = measured here: combo with cisplatin IC20, at 0.5 µM
# [45] = cisplatin combination, at 0.5 µM
# [46] = measured here: BGB IC40 combination 0.05 uM, at 0.05 µM
# [47] = measured here: BGB IC40 combination, at 0.05 µM
structure (smiles),measurement,setting,value
Cc1c(Br)cc(NCC(=O)N/N=C/c2cc([N+](=O)[O-])ccc2O)cc1Br,inhibition,[1]; [16],4.38% (inactive)
same,inhibition,[1]; [17],-17.6%
same,inhibition,[1]; [18],-32.2%
same,inhibition,[1]; [19],-25.9%
same,inhibition,[1]; [20],-13.3%
same,inhibition,[1]; [21],49.2%
same,inhibition,"[2]; BGB combo, at 5 µM",40.5%
same,inhibition,[2]; at 0.5 µM,-0.34% (inactive)
same,inhibition,"[2]; cisplatin combo, at 5 µM",36.1%
same,inhibition,[2]; [22],-9.6%
same,inhibition,[2]; [23],14.3%
same,inhibition,"[2]; single agent, at 5 µM",47.8%
same,inhibition,"[3]; BGB IC20 combo, at 0.005 µM",-14%
same,inhibition,"[3]; BGB IC40 combo, at 0.005 µM",-19.6%
same,inhibition,"[3]; BGB IC40 combo, at 0.05 µM",-0.825%
same,inhibition,[3]; at 0.5 µM,-30.2% (inactive)
same,inhibition,"[3]; cisplatin combo, at 0.05 µM",-3.64%
same,inhibition,"[3]; cisplatin combo, at 0.5 µM",-27.9%
same,inhibition,"[3]; cisplatin combo, at 5 µM",-29.5%
same,inhibition,[3]; [24],-33%
same,inhibition,[4]; at 0.5 µM,-22.2% (inactive)
same,inhibition,[4]; [19],-11.7%
same,inhibition,[4]; [25],-16.8%
same,inhibition,[4]; [26],13.4%
same,inhibition,[5]; at 0.5 µM,-6.09% (inactive)
same,inhibition,[5]; [27],-1.02%
same,inhibition,[5]; [28],19.1%
same,inhibition,[5]; [29],-24.4%
same,inhibition,[5]; [30],5.29%
same,inhibition,"[5]; single agent, at 5 µM",37.4%
same,inhibition,[6]; at 0.5 µM,-42.4% (inactive)
same,inhibition,[6]; [31],-43.9%
same,inhibition,[6]; [32],-25%
same,inhibition,[7]; at 0.5 µM,-7.25% (inactive)
same,inhibition,[7]; [33],1.43%
same,inhibition,[7]; [34],-13.4%
same,inhibition,[8]; at 0.5 µM,5% (inactive)
same,inhibition,[8]; [35],-18.4%
same,inhibition,[8]; [36],-10.8%
same,inhibition,[9]; at 0.5 µM,-13% (inactive)
same,inhibition,[9]; [25],-18.6%
same,inhibition,[9]; [26],-37.8%
same,inhibition,[10]; at 0.5 µM,-18.5% (inactive)
same,inhibition,[10]; [37],-10.2%
same,inhibition,[10]; [38],25.8%
same,inhibition,[10]; [39],-39%
same,inhibition,[10]; [40],38.4%
same,inhibition,[11]; [41],59.1%
same,inhibition,[11]; at 0.5 µM,2.01% (inactive)
same,inhibition,[11]; [42],60.8%
same,inhibition,[12]; at 0.5 µM,9.92% (inactive)
same,inhibition,[12]; [43],11.5%
same,inhibition,[12]; [44],17.7%
same,inhibition,[13]; at 0.5 µM,-9.67% (inactive)
same,inhibition,[13]; [45],-1.86%
same,inhibition,"[13]; cisplatin combination, at 5 µM",27.3%
same,inhibition,[13]; [46],-3.3%
same,inhibition,"[13]; single agent, at 5 µM",6.62%
same,inhibition,[14]; at 0.5 µM,-19% (inactive)
same,inhibition,"[14]; cisplatin combo, at 5 µM",25.8%
same,inhibition,[14]; [47],-28.4%
same,inhibition,[14]; [25],22%
same,inhibition,"[14]; single agent, at 5 µM",8.19%
same,inhibition,[15]; at 0.5 µM,-4.87% (inactive)
same,inhibition,[15]; [22],-10.5%
same,inhibition,[15]; [23],-4.39%
same,inhibition,"[15]; single agent, at 0.05 µM",-22.9%
same,inhibition,"[15]; single agent, at 5 µM",44.6%
C=C(NC(=O)C(=C)NC(=O)c1csc(C2=NC3c4csc(n4)C4NC(=O)c5csc(n5)C(C(C)(O)C(C)O)NC(=O)C5CSC(=N5)/C(=C/C)NC(=O)C(C(C)O)NC(=O)c5csc(n5)C3(CC2)NC(=O)C(C)NC(=O)C(=C)NC(=O)C(C)NC(=O)C(C(C)CC)NC2C=Cc3c(C(C)O)cc(nc3C2O)C(=O)OC4C)n1)C(N)=O (stereo unspecified),inhibition,[1]; [16],-22.9% (inactive)
same,inhibition,[1]; [17],-22.9%
same,inhibition,[1]; [18],-22.6%
same,inhibition,[1]; [19],-22%
same,inhibition,[1]; [20],-25.6%
same,inhibition,[1]; [21],114%
same,inhibition,"[2]; BGB combo, at 5 µM",99.7%
same,inhibition,[2]; at 0.5 µM,-22.8% (inactive)
same,inhibition,"[2]; cisplatin combo, at 5 µM",99.7%
same,inhibition,[2]; [22],-25.3%
same,inhibition,[2]; [23],-12.8%
same,inhibition,"[2]; single agent, at 5 µM",99.8%
same,inhibition,"[3]; BGB IC20 combo, at 0.005 µM",7.79%
same,inhibition,"[3]; BGB IC40 combo, at 0.005 µM",-7.37%
same,inhibition,"[3]; BGB IC40 combo, at 0.05 µM",95.2%
same,inhibition,[3]; at 0.5 µM,-28.5% (inactive)
same,inhibition,"[3]; cisplatin combo, at 0.05 µM",95%
same,inhibition,"[3]; cisplatin combo, at 0.5 µM",-29.7%
same,inhibition,"[3]; cisplatin combo, at 5 µM",-54.9%
same,inhibition,[3]; [24],-28.7%
same,inhibition,[4]; at 0.5 µM,-38.7% (inactive)
same,inhibition,[4]; [19],-31%
same,inhibition,[4]; [25],-9.9%
same,inhibition,[4]; [26],100%
same,inhibition,[5]; at 0.5 µM,11.5% (inactive)
same,inhibition,[5]; [27],1.15%
same,inhibition,[5]; [28],70.9%
same,inhibition,[5]; [29],-4.79%
same,inhibition,[5]; [30],86.9%
same,inhibition,"[5]; single agent, at 5 µM",98.8%
same,inhibition,[6]; at 0.5 µM,-6.59% (inactive)
same,inhibition,[6]; [31],7.69%
same,inhibition,[6]; [32],-29.4%
same,inhibition,[7]; at 0.5 µM,2.14% (inactive)
same,inhibition,[7]; [33],13.1%
same,inhibition,[7]; [34],-39.1%
same,inhibition,[8]; at 0.5 µM,-0.91% (inactive)
same,inhibition,[8]; [35],-20.4%
same,inhibition,[8]; [36],-15.4%
same,inhibition,[9]; at 0.5 µM,-37% (inactive)
same,inhibition,[9]; [25],-29.7%
same,inhibition,[9]; [26],104%
same,inhibition,[10]; at 0.5 µM,16.8% (inactive)
same,inhibition,[10]; [37],16.2%
same,inhibition,[10]; [38],90.8%
same,inhibition,[10]; [39],25.6%
same,inhibition,[10]; [40],94.8%
same,inhibition,[11]; [41],97.5%
same,inhibition,[11]; at 0.5 µM,2.16% (inactive)
same,inhibition,[11]; [42],94.4%
same,inhibition,[12]; at 0.5 µM,-36.8% (inactive)
same,inhibition,[12]; [43],-24.8%
same,inhibition,[12]; [44],-63.7%
same,inhibition,[13]; at 0.5 µM,13.8% (inactive)
same,inhibition,[13]; [45],15.3%
same,inhibition,"[13]; cisplatin combination, at 5 µM",91.8%
same,inhibition,[13]; [46],-3.57%
same,inhibition,"[13]; single agent, at 5 µM",104%
same,inhibition,[14]; at 0.5 µM,-9.28% (inactive)
same,inhibition,"[14]; cisplatin combo, at 5 µM",96.8%
same,inhibition,[14]; [47],-17.4%
same,inhibition,[14]; [25],-6.48%
same,inhibition,"[14]; single agent, at 5 µM",90.8%
same,inhibition,[15]; at 0.5 µM,53.8% (inactive)
same,inhibition,[15]; [22],53.1%
same,inhibition,[15]; [23],53.1%
same,inhibition,"[15]; single agent, at 0.05 µM",-28.1%
same,inhibition,"[15]; single agent, at 5 µM",100%
